Laboratory results published in ChEMBL document CHEMBL3988442, “University of Dundee, Small-Polar-MMV Screening Library” (2021).
Among all 66,000 compounds or so, about 960 (1.5%) showed an effect of 50% or more. The entries come from a sample that favours strong results as a whole.

System: Trypanosoma brucei
Assay: Trypanosoma brucei 72 hour study
Type: functional, organism-based
Parameters: scale not given: in the data most compounds retested in dose-response had high values

Q: How did the “Percent Effect” value (30 µM, 30.03 µM) turn out when Cc1c(C(=O)NCCC(=O)N2CCOCC2)sc2ccc(F)cc12 was run?
A: -29.66%

Q: Which “Percent Effect” value (30.3 µM, […]) does the source give for CN1C[C@]2(CC[C@@H](C(=O)O)CC2)Oc2ccccc2C1=O here?
A: -13.61%

Q: How did the “Percent Effect” value (30.3 µM, […]) turn out when C[C@@H]1CN(C(=O)c2cccs2)C[C@]12CCN(CCN(C)C)C2=O.O=C(O)C(F)(F)F was run?
A: -25.2%

Q: Which “Percent Effect” value (30 µM, 30.03 µM) does the source give for O=C(O)C(F)(F)F.O=C(O)C(F)(F)F.c1nc2n(c1CN1CCCCC1)CCN(C1CCOC1)CC2 (stereo not given) here?
A: -102.4%

Q: For c1nc2n(c1CN1CCOCC1)CCN(C1CCOC1)CC2 (stereo not given), which “Percent Effect” value (30 µM, 30.03 µM) is on record?
A: -183.8%

Q: c1nc2n(c1CN1CCCC1)CCN(C1CCOCC1)CC2 was tested. Which “Percent Effect” value (30 µM, 30.03 µM) did it give?
A: 51.58%

Q: With Cl.O=C(NCCO)C1(Cc2ccccc2-c2cccnc2)CCOCC1 as the compound, how does the “Percent Effect” value (30.3 µM, […]) read?
A: -4.855%

Q: With COC1COC2(CCN(Cc3ccc4c(c3)OCO4)CC2)C1.O=C(O)C(F)(F)F (stereo not given) as the compound, how does the “Percent Effect” value (30.3 µM, […]) read?
A: -15.29%

Q: How did the “Percent Effect” value (30.3 µM, […]) turn out when Br.Cc1ncc(C(=O)N2CCOC(C(=O)N3CCCCCC3)C2)c(C)n1 (stereo not given) was run?
A: -22.96%

Q: O=C(NCCCN1CCCC1=O)c1ccc(-n2ccc3ccccc32)s1 was tested. Which “Percent Effect” value (30 µM, 30.03 µM) did it give?
A: 23.58%

Q: For CCN(CC)CCNC(=O)c1ccc(-n2ccc3ccccc32)s1, which “Percent Effect” value (30 µM, 30.03 µM) is on record?
A: -12.39%

Q: With O=C(NCCCN1CCCCC1)c1ccc(-n2ccc3ccccc32)s1 as the compound, how does the “Percent Effect” value (30 µM, 30.03 µM) read?
A: 80.76%

Q: Cn1ccc2c(C(=O)NCCCN3CCCC3)cccc21 was tested. Which “Percent Effect” value (30 µM, 30.03 µM) did it give?
A: -4.832%

Q: For O=C(NCCCN1CCOCC1)c1ccc(-n2ccc3ccccc32)s1, which “Percent Effect” value (30 µM, 30.03 µM) is on record?
A: -4.421%

Q: For O=C(NCCN1CCOCC1)c1ccc(-n2ccc3ccccc32)s1, which “Percent Effect” value (30 µM, 30.03 µM) is on record?
A: 63.33%

Q: For COc1cc(Oc2cnc3ccccc3n2)ccc1CN1CCCC1, which “Percent Effect” value (30 µM, 30.03 µM) is on record?
A: -18.27%

Q: For CC1CCCCN1C(=O)c1n[nH]c(=O)c2ccccc12 (stereo not given), which “Percent Effect” value (30.3 µM, […]) is on record?
A: -7.93%

Q: With Cn1nnc2c1CCN(Cc1ccncc1)C2COCC1CC1.O=C(O)C(F)(F)F.O=C(O)C(F)(F)F (stereo not given) as the compound, how does the “Percent Effect” value (30 µM, 30.03 µM) read?
A: 49.24%

Q: For CCOCc1ccccc1NC(=O)NCC(C)(O)c1cccs1 (stereo not given), which “Percent Effect” value (30 µM, 30.03 µM) is on record?
A: -46.58%

Q: CCOCc1ccccc1NC(=O)NCC(C)(O)c1ccsc1 (stereo not given) was tested. Which “Percent Effect” value (30 µM, 30.03 µM) did it give?
A: 56.33%

Q: With CCOCc1ccccc1NC(=O)NCC(C)(O)c1cc(C)oc1C (stereo not given) as the compound, how does the “Percent Effect” value (30 µM, 30.03 µM) read?
A: -15.34%

Q: Which “Percent Effect” value (30 µM, 30.03 µM) does the source give for Cc1nonc1CN(C)c1nc(-c2ccco2)nc2c1CCN(C)CC2 here?
A: -56.96%

Q: O=C(NCCc1coc(-c2ccccc2)n1)NC1CC1 was tested. Which “Percent Effect” value (10 µM) did it give?
A: 101.4%

Q: What about the “Percent Effect” value (30.3 µM, […]) of the same compound?
A: 100%

Q: With Cc1ccc(-c2nc(CCNC(=O)NC3CCN(C)CC3)co2)cc1 as the compound, how does the “Percent Effect” value (30 µM, 30.03 µM) read?
A: 6.387%

Q: Which results are given for O=C(NCCc1coc(-c2ccc(F)cc2)n1)NC1CC1?
A: Percent Effect (10 µM): 99.81%; Percent Effect (30.3 µM, […]): 99.45%

Q: For COc1ccc(-c2nc(CCNC(=O)NC3CCC(O)CC3)co2)cc1 (stereo not given), which “Percent Effect” value (30 µM, 30.03 µM) is on record?
A: -54.4%

Q: How did the “Percent Effect” value (30 µM, 30.03 µM) turn out when O=C(NCCc1coc(-c2ccc(F)cc2)n1)NC1CCC(O)CC1 (stereo not given) was run?
A: -16.25%

Q: What does the source list for Cc1ccc(-c2nc(CCNC(=O)NC3CCC(O)CC3)co2)cc1 (stereo not given)?
A: Percent Effect (10 µM): -4.374%; Percent Effect (30.3 µM, […]): 17.54%

Q: How did the “Percent Effect” value (30.3 µM, […]) turn out when CO[C@@H]1CN(c2ccccc2)S(=O)(=O)[C@@]12CCN(C(=O)N(C)C)C2 was run?
A: 5.082%

Q: Which “Percent Effect” value (30.3 µM, […]) does the source give for O=C1C[C@H]2CC[C@@H](CN1)N2C(=O)CCc1ccsc1 here?
A: 5.085%

Q: With CCc1n[nH]c(C2CN(C(=O)c3ncoc3C(C)C)CCO2)n1 (stereo not given) as the compound, how does the “Percent Effect” value (30.3 µM, […]) read?
A: 10.22%

Q: For COCCN(CC1CC1)c1nc(CCN)nc2sc(C)c(C)c12, which “Percent Effect” value (30 µM, 30.03 µM) is on record?
A: 105.1%

Q: How did the “Percent Effect” value (30 µM, 30.03 µM) turn out when COCCN(CC1CC1)c1nc(CCN)nc2ccccc12 was run?
A: 27.63%

Q: Which “Percent Effect” value (30 µM, 30.03 µM) does the source give for Cc1sc2nc(CCN)nc(N(C)CCCC3CCCO3)c2c1C (stereo not given) here?
A: 73.15%

Q: Which “Percent Effect” value (30 µM, 30.03 µM) does the source give for Cc1sc2nc(CCN)nc(N(CCN(C)C)CC3CCCO3)c2c1C (stereo not given) here?
A: 33.05%

Q: For CCN(CCN(C)C)c1nc(CCN)nc2sc(C)c(C)c12, which “Percent Effect” value (30 µM, 30.03 µM) is on record?
A: -19.52%

Q: COCCN(Cc1cccs1)c1nc(CCN)nc2ccccc12 was tested. Which “Percent Effect” value (30 µM, 30.03 µM) did it give?
A: 3.665%

Q: For O=C(O)C(F)(F)F.O=C1CCC2(CCN(Cc3nccs3)CC2)N1Cc1ccccc1, which “Percent Effect” value (30 µM, 30.03 µM) is on record?
A: -8.129%

Q: O=C(O)C(F)(F)F.O=C1CC[C@H]2[C@H](CCN2C(=O)C2CCOC2)N1Cc1ccncc1 (stereo not given in full) was tested. Which “Percent Effect” value (30 µM, 30.03 µM) did it give?
A: -22.31%

Q: With Cc1noc(C)c1CN1C[C@H](OCC2CCN(C)CC2)[C@H]2COC[C@H]21.O=C(O)C(F)(F)F.O=C(O)C(F)(F)F as the compound, how does the “Percent Effect” value (30.3 µM, […]) read?
A: -21.15%

Q: Cc1nc(COCC2CN(C(=O)N(C)C)Cc3nccn3C2)cs1.O=C(O)C(F)(F)F (stereo not given) was tested. Which “Percent Effect” value (30.3 µM, […]) did it give?
A: -49.05%

Q: CCn1ncc2c1C(COC)CN(Cc1cccnc1)C2.O=C(O)C(F)(F)F.O=C(O)C(F)(F)F.O=C(O)C(F)(F)F (stereo not given) was tested. Which “Percent Effect” value (30.3 µM, […]) did it give?
A: -94.72%

Q: COc1cc(N2CC[C@@H](O)[C@@H]2Cc2ccncc2)ncn1.O=C(O)C(F)(F)F was tested. Which “Percent Effect” value (30 µM, 30.03 µM) did it give?
A: 35.07%

Q: Which “Percent Effect” value (30 µM, 30.03 µM) does the source give for COc1ncccc1-c1ncccc1NC(=O)C(C)C here?
A: 34.88%

Q: COc1cc(F)ccc1-c1ncccc1NC(=O)C(C)C was tested. Which “Percent Effect” value (30 µM, 30.03 µM) did it give?
A: 52.34%

Q: How did the “Percent Effect” value (30 µM, 30.03 µM) turn out when COc1ccc(F)c(-c2ncccc2NC(=O)C(C)C)c1 was run?
A: 20.56%

Q: With Cl.Nc1ncnc2nc(C3CCCCN3)ccc12 (stereo not given) as the compound, how does the “Percent Effect” value (30.3 µM, […]) read?
A: 5.297%

Q: Which “Percent Effect” value (30 µM, 30.03 µM) does the source give for COCCN1CCC(CN(CC2CCCO2)C(=O)CNC(C)=O)CC1 (stereo not given) here?
A: 3.281%

Q: With CCn1cc(CN2CCCN(C(=O)CCn3cc(C)cn3)CC2)cn1 as the compound, how does the “Percent Effect” value (30.3 µM, […]) read?
A: -9.74%

Q: What about the “Percent Effect” value (10 mM, 10 mM as filed; unlikely as a test dose) of the same compound?
A: -22.46%

Q: How did the “Percent Effect” value (30.3 µM, […]) turn out when CCCNC(=O)c1cc(-c2cnc(N3CCCC3)nc2)cn1C was run?
A: -994.8%

Q: For CN(C)CCNC(=O)c1cc(-c2cnc(N3CCOCC3)nc2)cn1C.O=C(O)C(F)(F)F, which “Percent Effect” value (30.3 µM, […]) is on record?
A: -753.9%

Q: With CN(C)CCNC(=O)c1cc(-c2cnc(N3CCCC3)nc2)cn1C.O=C(O)C(F)(F)F as the compound, how does the “Percent Effect” value (30 µM, 30.03 µM) read?
A: 97.37%

Q: How did the “Percent Effect” value (30.3 µM, […]) turn out when Cl.Cn1nc(C2CCCN(Cc3cc(F)ccc3F)C2)c2nccnc21 (stereo not given) was run?
A: 20.63%

Q: Which “Percent Effect” value (30.3 µM, […]) does the source give for CN1[C@@H](C(=O)NCC2CC2)C[C@H]2CN(Cc3ccsc3)C[C@H]21.O=C(O)C(F)(F)F.O=C(O)C(F)(F)F here?
A: -48.96%

Q: For Cn1nc(COCC2CC2)c2c1CN(CC1CC1)CC2.O=C(O)C(F)(F)F.O=C(O)C(F)(F)F, which “Percent Effect” value (30.3 µM, […]) is on record?
A: -59.62%

Q: Which “Percent Effect” value (30.3 µM, […]) does the source give for CN(Cc1ccc2c(c1)OCO2)C(=O)c1ccc(=O)n(C)c1 here?
A: -33.31%

Q: With O=C(NCc1ccc2c(c1)OCO2)c1ccccc1C1CCNC1 (stereo not given) as the compound, how does the “Percent Effect” value (30 µM, 30.03 µM) read?
A: 75.73%

Q: Which “Percent Effect” value (30 µM, 30.03 µM) does the source give for O=C(NCc1ccc2c(c1)CCCO2)c1ccccc1C1CCNC1 (stereo not given) here?
A: -18.86%

Q: How did the “Percent Effect” value (30 µM, 30.03 µM) turn out when CN(Cc1ccc2c(c1)OCO2)C(=O)c1ccc(C2CCCNC2)cc1 (stereo not given) was run?
A: 78.75%

Q: Which “Percent Effect” value (30 µM, 30.03 µM) does the source give for CSc1cccc(CN(C)C(=O)c2ccc(C3CCCNC3)cc2)c1 (stereo not given) here?
A: 45.3%

Q: Which “Percent Effect” value (30 µM, 30.03 µM) does the source give for CC(C)Cc1cc(CNC(=O)c2ccccc2C2CCNC2)no1 (stereo not given) here?
A: -25.71%
